Experimental data taken from PubChem BioAssay AID1233 (SRMLSC, 2008).
Measured potencies and affinities stand elsewhere. Activity calls are given as the source filed them.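 Rule for the calls: active = a dose-response curve fit returns a half-maximal inhibitory concentration, extrapolated values included; inactive = the fit returns no such concentration.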

target: HMG-CoA reductase [Enterococcus faecalis] (UniProt Q9FD70); assay: inhibitors of E. faecalis class II HMGR, confirmation, biochemical, Enterococcus faecalis (AID 1233); conditions: purified E. faecalis HMGR, NADPH absorbance 340 nm kinetics; series mostly up to 100 µM

outcome, inactive:
Cc1cc(N2CCN(c3nc(-c4ccc([N+](=O)[O-])cc4)cs3)CC2)c2ccccc2n1
CC(C)OCP(=O)(c1ccccc1)c1ccccc1
Cc1cc(C(=O)N/N=C2\CCCC(=O)C2)c(C)n1-c1ccccc1
COc1ccc(C(=O)CSc2nnnn2Cc2ccccc2)cc1
CC(C)CNC(=O)CSc1ccc(Cl)cc1
CCCn1c(SCC(=O)N2CC(=O)Nc3ccccc32)nc2ccccc21
COc1ccc(CCNC(=O)c2ccccc2Cl)cc1OC
C=C(C)Cn1c(-c2ccncc2)n[nH]c1=S
Cc1ccc(Cn2nnc3c(=O)n(CC(=O)NCc4ccco4)cnc32)cc1
O=C(/C=C/c1cccs1)c1ccc(NC(=O)c2ccccc2F)cc1
O=C(COC(=O)C1CCC(=O)N1)Nc1ccc(Br)cc1 (stereo not given)
CN(C)C(CNC(=O)CCOc1ccccc1)c1ccco1 (stereo not given)
CNc1cc(N2CCCCCC2)ccc1[N+](=O)[O-]
O=C(/C(=C/c1ccc(Cl)cc1)c1nc2ccccc2[nH]1)c1ccccc1
COc1ccc(N2C(=O)C3C4C=CC(C5CC45)C3C2=O)c([N+](=O)[O-])c1 (stereo not given)
S=C1NCCc2ccc(Cl)cc2C1c1ccccc1 (stereo not given)
O=C(Cn1cc(C(=O)C(F)(F)F)c2ccccc21)N1CCOCC1
O=C(O)C1CCCNC1 (stereo not given)
COc1ccc(CN2CCN(CCC(C)C)C(CCO)C2)cc1Cn1cccn1 (stereo not given)
Cc1ccc(S(=O)(=O)N2CCCC(C(=O)NCCCN3CCCCC3C)C2)cc1 (stereo not given)
